Results published in PubChem BioAssay AID1159580 (chemical genetic matrix, 2015).
The campaign covered roughly 5,500 compounds. About 2,000 (36%) were called active. Not shown: some 18% with an inconclusive outcome. Cut-off read from the data, not from the text of the source: active = normalized growth mostly below about 0.91 (no sharp cut-off); inconclusive = no clear call, values can overlap the other calls; inactive = mostly above about 0.92. The list shows a part of the results.

Test: chemical genetic growth profiling, strain panel (AID 1159580);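 note: tested at 20 µM; growth read once vehicle control cultures reached saturation at 30 °C; 1 = growth at the plate median or of vehicle wells; lower values mean less growth of the strain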
Settings: S. cerevisiae deletion strains, growth OD

Measured: normalized growth

CO[C@H]1/C=C/O[C@@]2(C)Oc3c(C)c(O)c4c(O)c(c5c(nc6cc(C)ccn65)c4c3C2=O)NC(=O)/C(C)=C\C=C\[C@H](C)[C@H](O)[C@@H](C)C(O)[C@@H](C)[C@H](OC(C)=O)[C@@H]1C (stereo not given in full)
inactive: locus YAL021C, strain ccr4, hits give low values 1.04 | locus YAL026C, strain drs2, hits give low values 1.04 | locus YAL030W, strain snc1, hits give low values 1.04 | locus YBL061C, strain skt5, hits give low values 1.04 | locus YBR009C, strain hhf1, hits give low values 1.01 | locus YBR023C, strain chs3, hits give low values 1.05 | locus YBR171W, strain sec66, hits give low values 1.06 | locus YBR231C, strain swc5, hits give low values 1.05 | locus YBR279W, strain paf1, hits give low values 1.03 | locus YCL011C, strain gbp2, hits give low values 1.05 | locus YCL016C, strain dcc1, hits give low values 1.03 | locus YCL061C, strain MRC1, hits give low values 1.04 | locus YCL069W, strain vba3, hits give low values 1.05 | locus YCR088W, strain abp1, hits give low values 1.04 | locus YDL005C, strain med2, hits give low values 1.06 | locus YDL040C, strain nat1, hits give low values 1.03 | locus YDR001C, strain nth1, hits give low values 1.04 | locus YDR069C, strain doa4, hits give low values 1.04 | locus YDR137W, strain rgp1, hits give low values 0.988 | locus YDR159W, strain sac3, hits give low values 1.05 | locus YDR195W, strain ref2 1.05 | locus YDR297W, strain sur2, hits give low values 1.04 | locus YDR334W, strain swr1, hits give low values 1.03 | locus YDR335W, strain msn5, hits give low values 1.04 | locus YDR392W, strain spt3, hits give low values 0.961 | locus YEL003W, strain gim4, hits give low values 1.04 | locus YEL037C, strain rad23, hits give low values 1.04 | locus YEL061C, strain CIN8 (second series), hits give low values 1.04 | locus YER015W, strain faa2, hits give low values 1.04 | locus YER016W, strain bim1, hits give low values 1.03 | locus YER111C, strain swi4, hits give low values 1.05 | locus YER155C, strain BEM2 (second series), hits give low values 1.02 | locus YFR010W, strain ubp6, hits give low values 1.04 | locus YGL167C, strain pmr1, hits give low values 1.04 | locus YGL173C, strain kem1, hits give low values 1.04 | locus YGL227W, strain vid30, hits give low values 1.05 | locus YGL240W, strain doc1, hits give low values 1.03 | locus YGL253W, strain hxk2, hits give low values 1.06 | locus YHR013C, strain ard1, hits give low values 1.08 | locus YHR027C, strain rpn1, hits give low values 1.04 | locus YHR030C, strain SLT2, hits give low values 1.03 | locus YHR079C, strain IRE1, hits give low values 1.03 | locus YHR142W, strain chs7, hits give low values 1.07 | locus YJL092W, strain hpr5, hits give low values 1.04 | locus YJL095W, strain BCK1 (second series), hits give low values 1.03 | locus YJL095W, strain BCK1, hits give low values 0.988 | locus YJL115W, strain asf1, hits give low values 1.04 | locus YJL129C, strain trk1, hits give low values 1.06 | locus YJL154C, strain vps35, hits give low values 1.04 | locus YJL164C, strain tpk1, hits give low values 1.04 | locus YJL166W, strain qcr8, hits give low values 1.05 | locus YJL187C, strain SWE1, hits give low values 1.06 | locus YJR066W, strain TOR1, hits give low values 0.982 | locus YKL160W, strain elf1, hits give low values 1.05 | locus YKR026C, strain gcn3, hits give low values 1.05 | locus YKR091W, strain srl3, hits give low values 1.04 | locus YLL001W, strain dnm1, hits give low values 1.08 | locus YLL026W, hits give low values 1.04 | locus YLL041C, strain sdh2, hits give low values 1.04 | locus YLR027C, strain aat2, hits give low values 1.03 | locus YLR113W, strain HOG1, hits give low values 1.01 | locus YLR221C, strain rsa3, hits give low values 1.06 | locus YLR258W, strain gsy2, hits give low values 1.04 | locus YLR262C, strain YPT6 (second series), hits give low values 1.09 | locus YLR320W, strain mms22, hits give low values 1.04 | locus YLR342W, strain FKS1, hits give low values 1.04 | locus YLR357W, strain rsc2, hits give low values 1.07 | locus YLR370C, strain arc18, hits give low values 1.04 | locus YLR384C, strain iki3, hits give low values 1.04 | locus YML120C, strain ndi1, hits give low values 1.02 | locus YMR058W, strain fet3, hits give low values 1.03 | locus YMR125W, strain sto1, hits give low values 1.05 | locus YMR129W, hits give low values 1.03 | locus YMR205C, strain PFK2, hits give low values 1.05 | locus YMR231W, strain pep5, hits give low values 1.04 | locus YNL071W, strain lat1, hits give low values 1.05 | locus YNL183C, strain NPR1, hits give low values 0.988 | locus YNL209W, strain ssb2, hits give low values 1.03 | locus YNL248C, strain rpa49, hits give low values 1.06 | locus YNL322C, strain KRE1 (second series), hits give low values 1.05 | locus YNR049C, strain mso1, hits give low values 1.03 | locus YOR001W, strain rrp6, hits give low values 1.01 | locus YOR070C, strain gyp1, hits give low values 1.04 | locus YOR080W, strain dia2, hits give low values 1.04 | locus YOR083W, strain WHI5, hits give low values 1.04 | locus YOR106W, strain vam3, hits give low values 1.1 | locus YOR231W, strain MKK1, hits give low values 0.989 | locus YOR265W, strain rbl2, hits give low values 1.03 | locus YOR270C, strain vph1, hits give low values 1.1 | locus YOR290C, strain snf2, hits give low values 1.04 | locus YPL051W, strain arl3, hits give low values 1.02 | locus YPL078C, strain atp4, hits give low values 1.05 | locus YPL106C, strain sse1, hits give low values 1.03 | locus YPL240C, strain hsp82, hits give low values 1.04 | locus YPL256C, strain CLN2, hits give low values 1.06
